# Assay results taken from PubChem BioAssay (NCI).
# About 83,000 compounds went through this panel and 20% of them were active in at least one assay; those are over-represented in the sample as a whole.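 The endpoint reported here, percent growth, reads 100 for growth as untreated, 0 for no net growth and -100 for all cells dead.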 Active and inactive are the calls of the source.
# System: TK-10 renal
# Assay: NCI-60 one-dose screen, 48 h (100 = growth as untreated, 0 = no growth, -100 = all killed)
# Conditions: 10 µM unless noted
# Procedure: Growth inhibition of the TK-10 human tumor cell line is measured as a screen for anti-cancer activity. Cells are grown in 96 well plates and exposed to the test compound for 48 hours. Compounds are tested at a single concentration, which is 10^-5 M for most compounds. The reported endpoint is percent growth (GI% or GIPRCNT), where numbers from 0 - 100% represent growth inhibition, and numbers from -100% - 0 represent cell death. For example, a value of 40 represents 60% growth inhibition. A value of 0 means no net growth occurred over the course of the experiment. A value of -40 indicates 40% of cells at the beginning of the experiment died by the end of the experiment. A value of -100 means all cells are dead at the end of the experiment.
# NCI-60 Human Tumor Cell Lines Screen was performed using the standard one-dose NCI protocol, which is described in more detail at https://dtp.cancer.gov/discovery_development/nci-60/default.htm.
# Compounds with GIPRCNT values below 10 were considered active. Activity score was based on GIPRCNT using the following formula: […]
# Score is 0 for GIPRCNT values of 100 or above, 50 for GIPRCNT values of 0, and 100 for GIPRCNT values of -100.
row,Compound,growth
1,COC(=O)/C=C/C(=O)c1cc(C)cc(C)c1O,96.9% (inactive)
2,CCCCNC(=O)Oc1ccc(/C(=C(/CC)Cc2ccccc2)c2ccc(OCCCN(C)C)cc2)cc1,91.9% (inactive)
3,Cc1cn([C@]2(CF)O[C@H](CO)C2C)c(=O)[nH]c1=O (stereo not given in full),109% (inactive)
4,O=c1c(-c2ccc3c(c2)OCO3)coc2c(CO)c(O)ccc12,-15.2% (active)
5,Cc1ncc(CO)c(C(=O)O)c1O,81.2% (inactive)
6,COc1cc(C(=O)NNC(=O)c2ccccc2O)cc(OC)c1OC,85.6% (inactive)
7,Nc1nc(-c2cc3c(cc2Cl)NC(=O)/C3=C/c2ccc(Cl)cc2)cs1,82.3% (inactive)
8,O=C1C(Cl)=C(Nc2cccc3cc4ccccc4nc23)C(=O)c2ccccc21,54.5% (inactive)
9,C=C1C(=O)O[C@H]2[C@H]1CC/C(COC(=O)CCCC(=O)OC/C1=C/CC[C@@]3(C)O[C@H]3[C@H]3OC(=O)C(=C)[C@@H]3CC1)=C\CC[C@@]1(C)O[C@@H]21,7.23% (active)
10,COc1cc(Cn2cc3c(c2)-c2onc(CO)c2CC3)cc(OC)c1OC,96.4% (inactive)
11,O=C1c2ccccc2C(=O)c2c(NCCN=Cc3c(O)ccc4ccccc34)cccc21,94.2% (inactive)
12,COc1cc2c(cc1OC)-c1c(oc3c4c(ccc3c1=O)OC(C)(C)C=C4)CO2,67.9% (inactive)
13,C[C@H]1C=C(C[C@@H](O)CCCCCCCCCC[C@@H](O)[C@H]2CCC(=O)O2)C(=O)O1,100% (inactive)
14,CCN(CC)CCNCC(O)Cc1ccc(OC)cc1 (stereo not given),88% (inactive)
15,CNC(=O)NN,111% (inactive)
16,COc1ccc(Cl)cc1NC(=O)c1cc2c(n1C)-c1nc(NC(=O)C(C)(C)C)sc1CC2,98% (inactive)
17,Nc1c(C(=O)O)[nH]c(=O)[nH]c1=O,103% (inactive)
18,CCCOC(=O)c1ccc([N+](=O)[O-])o1,104% (inactive)
19,O=C(O)c1ccc(-c2nn(-c3ccc(C(=O)O)cc3)cc2/C=N/Nc2c(F)c(F)cc(F)c2F)cc1,98.1% (inactive)
20,CCCCCCCCCCCCCCCCCCNCc1ccc(Cl)cc1,-65.1% (active)

row,Compound,growth
1,CC(C)(C)OC(=O)N1CC(Cn2cc(C(F)(F)F)c3c(Cl)ncnc32)C1,115% (inactive)
2,CCN(CC)c1ccc(C2CC(c3cc(OC)c(OC)c(OC)c3)=NN2)cc1 (stereo not given),77.8% (inactive)
3,C=C1C(=O)O[C@H]2[C@H]1CC/C(CNC(=O)/C1=C/CC[C@@]3(C)O[C@H]3[C@H]3OC(=O)C(=C)[C@@H]3CC1)=C\CC[C@@]1(C)O[C@@H]21,102% (inactive)
4,O=[N+]([O-])c1cccc2cc(S(=O)(=O)O)ccc12,94% (inactive)
5,COc1ccc(OC)c(NCC(=O)n2nc(/C=C\c3ccc(O)c(OC)c3)cc2/C=C\c2ccc(O)c(OC)c2)c1,16.4% (inactive)
6,CC(=O)N1N=C(CCC(=O)c2nc3ccc([N+](=O)[O-])cc3[nH]2)OC1c1ccc(O)cc1 (stereo not given),113% (inactive)
7,COc1ccc(/C=C/C(=O)c2ccc(Oc3ncnc4ccccc34)cc2)cc1OC,96.6% (inactive)
8,COC(=O)c1oc2c(C(C)=O)c(OCCCN(C)C)ccc2c1C,90.8% (inactive)
9,COc1ccc(/C=C/C(=O)c2ccc(NC(=O)CSc3nnc(-c4cc(OC)c(OC)c(OC)c4)o3)cc2)cc1,78.8% (inactive)
10,NN=C(c1ccc(Cl)cc1)c1ccc(Cl)cc1,110% (inactive)
11,CC(=S)Nc1ccccc1,109% (inactive)
12,COc1ccccc1S(=O)(=O)Nc1ccc2c3c(cc(-c4cnn(C5CC5)c4)nc13)C(=O)N2C,48.2% (inactive)
13,Cc1cc(N2CCOCC2)nc(N(CCNc2ccnc3cc(Cl)ccc23)Cc2ccco2)n1,10.9% (inactive)
14,Clc1ccc(CN2COc3c(ccc4cccnc34)C2)cc1Cl,25.9% (inactive)
15,O=c1[nH]ccc2nc(N3CCC(O)CC3)nc(Nc3cccc(C(F)(F)F)c3)c12,67.6% (inactive)
16,O=C(N/N=C/c1ccccc1O)c1ccccc1O,42.4% (inactive)
17,CC(=O)CC/C=C(\C)[C@H](O)[C@H](C)C(=O)O[C@H]1C[C@H](C)C=C2C=C[C@@]3(C)O[C@@H](O)CC(=O)[C@]3(C)[C@H]21,-27.4% (active)
18,Nn1c(SCC(=O)Nc2cc(Cl)c(Cl)cc2Cl)nnc1-c1cc(F)c(Cl)cc1Cl,123% (inactive)
19,S=c1[nH]nc(Cn2c3ccccc3c3ccncc32)o1,102% (inactive)
20,C=CC(=O)NC(=O)Nc1ccccc1Cl,45.2% (inactive)
